Measured values taken from PubChem BioAssay (NCATS).
Unmarked numbers belong to inactive results. Inconclusive results are not listed. Entries that show only a call come without a potency. Activity calls are given as the source filed them. The call rests on the fitted dose curve; in most records, active means well fitted curve in the direction sought with a large enough effect; inconclusive means small, poorly fitted or top-dose-only effect, or another doubt; inactive means no such curve, though single readings can be large; an effect the other way counts as inactive or inconclusive.

Experiments:
[1] = Primary qHTS for inhibitors of nuclear receptor binding SET domain protein 2 (NSD2) in an RCH-ACV wild type WT cells (2C) (AID 1645877); further: nearly all actives have a fitted effect of over 70% in size; further: potency means the concentration at half of the fitted maximal effect
[2] = target: Glutathione peroxidase 1 (Homo sapiens) (UniProt P07203); experiment: Primary qHTS Assay for Inhibitors of Recombinant Selenoprotein Glutathione Peroxidase 1 (GPX1) (AID 1845191); further: nearly all actives have a fitted effect of over 65% in size
Outline: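 GR-coupled readout: NADPH consumption tracked by fluorescence, ex 340/em 450 nm, at t=0 and after 15 min at RT. Final mix 10 nM GPX1, 1 mM GSH, 0.5 mM CHP, 0.5 mM NADPH, 100 nM GR, 0.01% BSA, following 30 min enzyme–compound preincubation.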

[3] = target: Phospholipid hydroperoxide glutathione peroxidase GPX4 (Homo sapiens) (UniProt P36969); experiment: Primary qHTS Assay for Inhibitors of Recombinant Selenoprotein Glutathione Peroxidase 4 (GPX4) (AID 1845192); further: nearly all actives have a fitted effect of over 65% in size
Outline: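 Steps: GPX4 plus compound, 30 min RT; add GR/GSH/NADPH master mix; start with cumene hydroperoxide; read 340/450 nm fluorescence at 0 and 15 min. Finals were 200 nM GPX4, 1 mM GSH, 0.5 mM CHP, 0.5 mM NADPH, 100 nM GR.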

[4] = target: Luciferin 4-monooxygenase (Photinus pyralis) (UniProt P08659); experiment: Primary firefly luciferase (FLuc) qHTS assay for identification of artifact compounds. (AID 1845220); further: nearly all actives have a fitted effect of over 60% in size
Outline: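 Enzymatic FLuc inhibition assay: compounds pre-exposed to luciferin/ATP (10 uM each) for 15 min, then purified P. pyralis enzyme at 10 nM added. Read-out: luminescence at 5 min.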

[5] = tested on: Nanoluciferase (engineered Oplophorus gracilirostris luciferase); experiment: Primary Nanoluciferase (NLuc) qHTS assay for identification of artifact compounds. (AID 1845222);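 further: NLuc secreted into diluted conditioned medium of S16 cells; series mostly up to about 54 µM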
Outline: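 S16 cell supernatant NLuc, 1:55; cpds qHTS; 15 min RT dark; Nano-Glo substrate 1:100, 5 min; luminescence; Hill fit of % inhibition.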

[6] = Primary redox qHTS assay for identification of artifact compounds. (AID 1845223)
Outline: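 Redox-cycling detection via DTT (250 uM final) oxidation coupled to Amplex Red (25 uM)/HRP (250 mU/mL) in HBSS. 15 min preincubation plus 30 min after DTT, room temperature. Ex/Em 525/598 nm; 4-parameter Hill fit against DMSO and 10 uM DA3003.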

Sequence of Phospholipid hydroperoxide glutathione peroxidase GPX4 (Homo sapiens) (P36969 whole entry, looked up): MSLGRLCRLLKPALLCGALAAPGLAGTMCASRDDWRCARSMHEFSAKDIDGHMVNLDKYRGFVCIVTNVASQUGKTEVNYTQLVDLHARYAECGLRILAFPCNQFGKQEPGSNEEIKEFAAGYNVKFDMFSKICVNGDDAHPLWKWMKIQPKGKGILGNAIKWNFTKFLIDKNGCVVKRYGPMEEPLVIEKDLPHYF
Sequence of Glutathione peroxidase 1 (Homo sapiens) (P07203 whole entry, looked up): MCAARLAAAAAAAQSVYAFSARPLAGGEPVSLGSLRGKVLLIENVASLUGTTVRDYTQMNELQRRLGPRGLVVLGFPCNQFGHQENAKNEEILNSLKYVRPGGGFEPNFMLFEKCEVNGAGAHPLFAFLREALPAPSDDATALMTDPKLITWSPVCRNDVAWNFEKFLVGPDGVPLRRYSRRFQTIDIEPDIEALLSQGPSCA

| Compound | Potency [1] | Potency [2] | Potency [3] | Potency [4] | Potency [5] | Potency [6] |
| --- | --- | --- | --- | --- | --- | --- |
| O=S(=O)(NCC1CC1)c1ccc(Nc2nccc(N3CCCc4cc(O)ccc43)n2)cc1 | 1.15 µM (active) | inactive | inactive | inactive | inactive | inactive |
| C=C1CN(Cc2ccc(C(=O)Nc3ccccc3N)cc2)C(=O)c2ccccc21 | 0.23 µM (active) | inactive | inactive | inactive | inactive | inactive |
| OC[C@H]1O[C@@H](OCCc2ccc(O)cc2)[C@H](O[C@@H]2OC[C@](O)(CO)[C@H]2O)[C@@H](O)[C@@H]1O | inactive | inactive | inactive | inactive | inactive | inactive |
| Cc1cc(C)cc(C(=O)NOCCCCCC(=O)NO)c1 | 0.409 µM (active) | inactive | inactive | inactive | inactive | inactive |
| Cn1c(=O)cc(N2CCCC(N)C2)n(Cc2cc(F)ccc2C#N)c1=O (stereo unspecified) | inactive | inactive | inactive | inactive | inactive | inactive |
| CC1=CC(=O)C(=C(C)C)CC2C1CCC2(C)O (stereo unspecified) | inactive | inactive | inactive | inactive | inactive | inactive |
| O=C(O)c1cc(-c2c(-c3ccccc3)nn3ccccc23)n[nH]c1=O | inactive | inactive | inactive | inactive | inactive | inactive |
| COC(=O)Cc1cc2c(c([N+](=O)[O-])c1)N(C(=O)CC[C@H](N)C(=O)O)CC2 | inactive | inactive | inactive | inactive | inactive | inactive |
| C=CC1(C)C=C2C(=O)OC(=O)C3=C(CCCC3(C)C)C2(O)CC1 (stereo unspecified) | inactive | inactive | inactive | inactive | inactive | inactive |
| C=CC(C)(C)c1[nH]c2cc3c(cc2c1CC1NC(=O)C2CCCN2C1=O)C=CC(C)(C)O3 (stereo unspecified) | inactive | inactive | inactive | inactive | inactive | inactive |
| CC(=O)CCC1=C(C)C(O[C@@H]2O[C@H](CO)[C@@H](O)[C@H](O)[C@H]2O)C(O)CC1(C)C (stereo partly specified) | inactive | inactive | inactive | inactive | inactive | inactive |
